# Most compounds without a hit are left out; they make up all but 1.6% or so of the library.
# gsp antagonist = antagonizes gsp, the McCune-Albright syndrome mutation; gsp-mutant cells, cAMP HTRF, 30 min; Potency, µM (highest dose often 76.9 µM), without a hit: at the highest dose activity change, negative = inhibition, most hits filed as inhibitors; 340,000 tested, 0.4% active; AID 624288; calls by dose curve; cell line not stated here;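 note: intracellular cAMP measured with PDE inhibitor Ro 20-1724 present during compound exposure; potency is the fitted concentration of half-maximal effect; % is set by controls: 0 for no effect and ±100 for the full control effect; nearly all actives have a fitted effect of over 65% in size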
#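 HTRF cAMP read-out (cAMP-d2 plus anti-cAMP antibody-K in lysis buffer, 30 min RT). Before lysis, cells are exposed to compounds with […] for 30 min at 37C in DPBS containing Ca/Mg, BSA and Tween 20.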
# gsp ag = activates gsp, the McCune-Albright syndrome mutation | gsp mutant cells, cAMP HTRF, 30 min | Potency, µM (titrated, usually from 76.9 µM), inactives show at the top dose activation (cAMP increase), usual class: activators | 340,000 tested, 0.13% active | AID 624287; active = well fitted activation curve with a large enough effect; inconclusive = small, poorly fitted or top-dose-only effect, or another doubt; inactive = no such curve, though single readings can be large or run the other way; cell line not stated here;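 note: phosphodiesterase inhibitor Ro 20-1724 added with compounds to block cAMP breakdown; potency is the fitted concentration of half-maximal effect; nearly all actives have a fitted effect of over 60% in size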
#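 Cells stably selected in G418 were plated at 2000/well, grown 16-24 hr, then given compounds in DMSO with the PDE inhibitor […] (300 uM solution added) for 30 min at 37C; cAMP was read by HTRF.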
# KCNH2 WT inh = inhibitors of human wildtype KCNH2 potassium channel | U2OS, BacMam KCNH2, thallium flux FluxOr; stronger effect = lower value | activity change, % at 1.84 µM | 340,000 tested, 0.37% active | AID 720551;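 active = maximum activity change below -70%; inconclusive = maximum activity change between -70% and -50%; inactive = maximum activity change above -50%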; note: % is set by controls: 0 for no effect and ±100 for the full control effect
# Target sequence (Q12809 whole entry, looked up): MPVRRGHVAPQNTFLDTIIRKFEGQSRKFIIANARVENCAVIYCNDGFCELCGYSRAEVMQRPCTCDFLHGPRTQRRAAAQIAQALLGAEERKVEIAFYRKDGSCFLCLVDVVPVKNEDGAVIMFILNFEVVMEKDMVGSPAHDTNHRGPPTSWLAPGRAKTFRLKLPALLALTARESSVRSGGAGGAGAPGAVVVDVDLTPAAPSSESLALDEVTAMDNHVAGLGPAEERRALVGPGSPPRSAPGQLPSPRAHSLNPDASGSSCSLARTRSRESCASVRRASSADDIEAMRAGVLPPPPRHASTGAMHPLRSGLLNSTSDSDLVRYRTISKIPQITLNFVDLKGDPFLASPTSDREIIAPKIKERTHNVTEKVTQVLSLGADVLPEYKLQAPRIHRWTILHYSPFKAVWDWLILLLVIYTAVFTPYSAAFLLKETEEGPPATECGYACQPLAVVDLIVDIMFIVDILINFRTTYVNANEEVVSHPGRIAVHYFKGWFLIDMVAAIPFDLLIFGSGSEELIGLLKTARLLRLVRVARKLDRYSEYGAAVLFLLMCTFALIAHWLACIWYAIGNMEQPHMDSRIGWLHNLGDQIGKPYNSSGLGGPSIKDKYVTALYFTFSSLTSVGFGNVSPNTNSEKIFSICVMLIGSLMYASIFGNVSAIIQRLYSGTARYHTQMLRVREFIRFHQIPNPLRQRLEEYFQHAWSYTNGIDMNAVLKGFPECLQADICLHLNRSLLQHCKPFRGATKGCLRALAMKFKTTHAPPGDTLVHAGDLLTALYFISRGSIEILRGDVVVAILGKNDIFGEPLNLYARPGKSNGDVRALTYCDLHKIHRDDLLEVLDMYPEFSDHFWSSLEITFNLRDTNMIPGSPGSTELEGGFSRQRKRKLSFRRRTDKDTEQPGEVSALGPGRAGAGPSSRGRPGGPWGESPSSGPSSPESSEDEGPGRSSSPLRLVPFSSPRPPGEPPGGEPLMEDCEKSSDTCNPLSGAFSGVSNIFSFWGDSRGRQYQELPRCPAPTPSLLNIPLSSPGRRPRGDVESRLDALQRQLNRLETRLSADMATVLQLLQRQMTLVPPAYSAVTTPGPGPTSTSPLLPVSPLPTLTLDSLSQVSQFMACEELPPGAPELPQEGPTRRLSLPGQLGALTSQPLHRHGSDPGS
#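 U2OS cells were transduced with wild-type KCNH2 virus (2.03 x 10^8 / mL) for 4 h at room temperature, then cultured overnight at 37 C. Thallium flux was read with FluxOr dye. Rate constants were normalized to DMSO controls.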
# Glioma ERSR ind = induces the endoplasmic reticulum stress response in human glioma cells | 420,000 tested, 0.02% active | Potency, µM, without a hit: at the top dose activation, usual class: activators | U87-MG GRP78 promoter luciferase reporter, 16 h; active = well fitted activation curve with a large enough effect; inconclusive = small, poorly fitted or top-dose-only effect; inactive = no such curve, though single readings can be large or run the other way; note: potency is the fitted concentration of half-maximal effect; series mostly up to about 76 µM; % of control where 0% means no effect; nearly all actives have a fitted effect of over 35% in size
#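 Stably transfected U87-MG human glioma cells carrying a GRP78-based luminescent sensor were seeded at 1000 cells/well, pin-dosed with compounds and incubated 16 h. Luciferase reagent was then added, and end-point luminescence was read after 10 min at room temperature.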
# KCNH2 3.1 block = blocks the human KCNH2 3.1 channel isoform | U2OS KCNH2 3.1, thallium flux FluxOr; stronger effect = lower value | activity change, % (tested at about 1.8 µM) | 340,000 tested, 0.95% active | AID 720553;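 active = maximum activity change below -70%; inconclusive = maximum activity change from -70% to -50%; inactive = maximum activity change above -50%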;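 note: thallium influx rate constant from kinetic fluorescence after stimulation buffer; % is set by controls: 0 for no effect and ±100 for the full control effect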
#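 Steps: virus added to U2OS suspension (4 h, RT, dark); medium with 10% FBS added, cells plated, 37 C overnight; FluxOr/Red40 loading buffer 45 min RT; stimulation buffer, 2 min kinetic read; rate constant normalized.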
# pAkt inh = Akt phosphorylation inhibition | Neuro2A IGF-stimulated pAkt S473 HTRF, 20 min; stronger effect = lower value | activity change, % for hits at 50 µM | 360,000 tested, 0.32% active; in the data active = activity change below about -80%; inconclusive = mostly about -51% to -80%; note: % is set by controls: 0 for no effect and ±100 for the full control effect
#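 Single-point screen (50 µM final compound) in Neuro2A cells stimulated 20 min with 6 nM IGF at 37 deg C. After lysis, Ser473-phosphorylated Akt read by HTRF (ex 330 nm, em 615/665 nm) as the 665/615 ratio.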
# Active calls of the source: *; i = inactive; ? = inconclusive; . = no result shown; [ ] = dose if it differs, or a comment.
SMILES,gsp antagonist,gsp ag,KCNH2 WT inh,Glioma ERSR ind,KCNH2 3.1 block,pAkt inh
CCNC(=O)c1cc(NC(=O)COC)cc2nc(-c3ccncc3)n(C)c12,.,.,.,0.4%,.,.
Cc1nc(C)c(-c2ccc(SCc3cccc(F)c3)nn2)s1,-9.2%,8.8%,-0.4,-0.7%,-93.9*,i
O=C(NCCNC(=O)c1ccccc1Br)c1ccccc1Br,4.9%,-40.0%,-6.1,1.1%,-114.5*,i
Cc1ccc(Cl)cc1N1CCN(C(=O)Cc2c(C(=O)O)[nH]c3ccc(Cl)cc23)CC1,-12.3%,?,3.4,31.6µM*,11.6,i
COc1ccc(OC)c(S(=O)(=O)N2CCC(C(=O)Nc3ccc(C)c(C)c3)CC2)c1,28.2µM*,8.9%,-7.3,-2.4%,-2.7,i
FC(F)(F)c1cccc(NC(=S)NC2CCCC2)c1,0.9%,-2.1%,-0.6,-3.6%,-106.5*,i
CCN(CC)S(=O)(=O)c1ccc(-c2nnc(SCC(=O)N3c4ccccc4CC3C)n2CC)cc1 (stereo not given),28.2µM*,-0.4%,3.9,-5.2%,-28.7,i
O=C(NC1CCCCC1)c1cccc2c1C(=O)c1ccc(-c3ccc(OC(F)(F)F)cc3)cc1S2(=O)=O,5.2%,5.6%,-8.7,-3.9%,-129.2*,i
Cc1ccc2nc(SCC(=O)Nc3ccccc3N3CCOCC3)c(C#N)cc2c1,-5.8%,22.4µM*,-2.9,-8.5%,-16.8,i
O=C(Nc1ccccc1-c1nc2ccccc2s1)c1ccc(F)cc1,.,.,.,-2.7%,.,.
C=CCn1c2ccccc2c(=O)c2cc(C#Cc3cc(OC)cc(OC)c3)ccc21,-11.4%,.,6.0,-1.7%,-97.3*,i
CCn1ncc(C(=O)Nc2ccccc2C)c1C,6.5%,-1.9%[15.4 µM],19.4,0.2%,-94.5*,i
O=C(Nc1nc2ccccc2[nH]1)C12CC3CC(CC(C3)C1)C2,-23.2%,0.0%,3.2,10.9%,2.4,i
COC(=O)c1cc(CNC(=O)c2ccc(N(C)C)cc2)cc(NC(=O)c2ccccc2Cl)c1,.,.,.,-3.7%,.,.
Cc1cccc(C(=O)Nc2nnc(-c3ccc(C(C)(C)C)cc3)s2)c1,22.4%,?,-2.8,-0.1%,-89.0*,i
COC(=O)[C@@H]1CCCN1C(=O)c1c(OC)cc(=O)n2c1CCN(Cc1ccc(C)o1)CC2,.,.,.,0.8%,.,.
CC1CN(CC(=O)NCCc2ccncc2)Cc2ccccc2O1 (stereo not given),.,.,.,-3.8%,.,.
O=C(Nc1ccnn1C1CCN(Cc2ccc3nonc3c2)CC1)c1cccc(F)c1,-9.8%,30.7%,11.0,-2.3%,-7.4,i
CCN(CC)CCOC(=O)C(Cc1ccco1)Cc1cccc2ccccc12 (stereo not given),9.4%,22.4%,-7.0,-4.1%,-73.8*,i
CN1N/C(=C\c2ccccc2)N=C2C(=O)N(C)C(=O)N=C21,.,.,.,-10.7%,.,.
Cc1ccc(-n2c(-c3c(-c4ccccc4)noc3C)n[nH]c2=S)cc1,-3.8%,-27.6%,-25.3,-4.8%,-187.5*,i
CC(C)(C)c1nnc(NS(=O)(=O)c2ccccc2)s1,.,.,.,-4.4%,.,.
Cc1ccc(C(=O)NCCc2nnc3n2CCN(C(=O)c2ccnc(Cl)c2)CC3)cc1,.,.,.,-4.5%,.,.
N#CC1(NC(=O)COC(=O)c2nc(Cl)c(Cl)c(N)c2Cl)CCCCC1,0.4%,12.0%[15.4 µM],10.4,2.7%,-23.0,i
CCCCCCCCc1nc(SC(C)C(=O)O)n[nH]1 (stereo not given),8.1%,24.1%,-6.8,-4.0%,-105.1*,i
SMILES,gsp antagonist,gsp ag,KCNH2 WT inh,Glioma ERSR ind,KCNH2 3.1 block,pAkt inh
CN(C)c1ccc(/C=C/c2ncnc3ccccc23)cc1,.,.,.,-1.6%,.,.
CC(=O)N(C)c1ccc(OCC(O)Cn2c(C)nc3ccccc32)cc1 (stereo not given),0.5%,-2.8%[15.4 µM],2.9,-0.5%,-2.9,i
O[C@@H]1CN(CC2CCCCC2)[C@@H](c2ccc(Cl)cc2)C[C@H]1n1cc(C2CC2)nn1,.,-2.7%,-10.6,-4.7%,-2.9,i
CC(=O)Nc1ccc(/C=N/NC(=O)c2cc3cc(C)ccc3nc2C)cc1,-2.8%,-14.0%,5.3,2.6%,-2.4,i
CC(NC(=O)c1ccco1)C(=O)OCC(=O)c1ccc(Cl)s1 (stereo not given),0.8%,18.8%,-223.8*,-3.4%,-4.0,i
CC(CC(=O)N1CCN(c2ccccc2)CC1)S(=O)(=O)c1ccc2c(c1)NC(=O)CO2 (stereo not given),50.1µM*,?,-7.5,-4.5%,9.6,i
Cc1cccc(C)c1NC(=O)c1ccccc1C(=O)O,12.4%,24.9%,7.9,-3.5%,-4.2,i
COc1cc([C@@H]2c3cc4c(cc3[C@@H](O[C@@H]3O[C@H]5CO[C@H](C)O[C@H]5[C@H](O)[C@@H]3O)[C@H]3COC(=O)[C@H]23)OCO4)cc(OC)c1OP(=O)(O)O,.,.,.,-2.5%,.,.
CCCCCCSc1nnc(-c2cnn(-c3ccccc3)c2-n2cccc2)n1C,-15.8%,3.4%,16.1,11.6%,1.6,i
CCn1ccc(C(=O)Nc2cccc(Cl)c2)n1,-1.3%,26.9%,-24.2,-0.9%,.,i
CCC(=O)c1ccccc1OCCCN1CCC(Cc2ccccc2)CC1,10.3%,15.8%,-130.8*,-4.3%,-100.2*,i
CSc1ccc(C(=O)N2CCc3ccc(NC(=O)c4ccccn4)cc3C2)cc1,31.6µM*,-64.2%,-0.1,-2.5%,-5.3,i
CC(C)N(CCNCC(O)COc1ccc(C(C)(C)c2ccccc2)cc1)C(C)C (stereo not given),8.6%,-0.6%[15.4 µM],-95.7*,-9.7%,?,i
O=C(NC1CC2CCCC(C1)N2Cc1ccccc1)c1ccc([N+](=O)[O-])cc1 (stereo not given),-1.0%,?,-14.6,-2.0%,-80.2*,i
COc1ccc(CN2CCOc3c(O)cc(-c4cc(C)c5ccc(F)cc5n4)cc3C2)c(O)c1,.,.,.,-2.2%,.,.
Cc1nc2sccn2c1CN1Cc2ccccc2OC(c2ccccc2F)C1 (stereo not given),.,.,.,-0.5%,.,.
CN(C)c1ccc(/C=C(/NC(=O)c2ccccc2)C(=O)NCCCn2ccnc2)cc1,?,-7.2%,24.8,0.7%,4.8,i
CCCC(=O)N1CCN(Cc2ccc3c(c2)OCO3)CC1,8.6%,-1.6%,0.4,-4.1%,-4.0,i
CC[n+]1c(/C=C/C=C2/N(C)c3ccccc3C2(C)C)sc2ccccc21,.,.,.,-14.7%,.,.
Cc1ccc(N/N=C(/Sc2nnnn2-c2ccccc2)C(=O)c2ccccc2)cc1,25.1µM*,1.1%,-15.4,-2.7%,1.1,i
CN(CC1COCCO1)C(=O)c1cnn(-c2nccc(-c3ccccc3C(F)(F)F)n2)c1C1CC1 (stereo not given),.,.,.,-3.4%,.,.
CSc1ccccc1NC(=O)COC(=O)Cc1ccsc1,7.6%,?,1.2,-0.1%,-96.8*,i
COc1cc(-c2cnc3ccccc3c2)cc2c1OCCN(S(=O)(=O)C[C@]13CC[C@H](CC1=O)C3(C)C)C2,.,.,.,-5.9%,.,.

# Assay outcomes: PubChem BioAssay, National Center for Advancing Translational Sciences (NCATS)
